The source of these data is PubChem BioAssay (NCATS).

For test [1], the system named is Zika virus NS2B-NS3 protease. Nature of the test: Primary screen GU AMC qHTS for Zika virus inhibitors (AID 1347154).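 Note: 0% = no-inhibitor control and -100% = no-enzyme control; nearly all actives have a fitted effect of over 70% in size.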 The following applies: Zika NS2B-NS3 unlinked protease, AMC fluorogenic substrate; series mostly up to 54.1 µM. Summed up:
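Fluorogenic AMC-substrate cleavage by noncovalent NS2B-NS3 protease complex (25 nM, pH 8.0 Tris buffer with Tween 20) followed for 15 minutes at room temperature (~20% conversion). Percent inhibition from ex340/em450 signal change, fitted by 4-parameter Hill equation.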

The nature of test [2]: Counterscreen qHTS for small molecule stabilizers of the endoplasmic reticulum resident proteome: GLuc-NoTag assay (AID 1508627).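 For activity change, negative = inhibition: 0% = thapsigargin alone and -100% = DMSO vehicle control.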 Note: potency is the fitted concentration of half-maximal effect. The following applies: Gaussia luciferase NoTag secretion counterscreen, luminescence, thapsigargin 100 nM for final 4 h; series mostly up to 76.4 µM. Summed up: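 Counterscreen line: SH-SY5Y-GLuc-NoTag cells, treated with compound 19 hr before a 4 hr, 100 nM thapsigargin calcium depletion. Secreted Gaussia luciferase in the medium was measured by luminescence after coelenterazine was added (0.07x final), with cells unlysed.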
(In general: A counterscreen serves to expose hits that act by an unwanted route or on another target.)

A short description of test [3]: Confirmatory qHTS for small molecule stabilizers of the endoplasmic reticulum resident proteome: Secreted ER Calcium Modulated Protein (SERCaMP) assay (AID 1508628). Note: potency is the fitted concentration of half-maximal effect; nearly all actives have a fitted effect of over 40% in size. The following applies: SERCaMP secreted luciferase ER calcium/proteostasis reporter; series mostly up to 76.3 µM. Summed up:
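Reporter secretion upon ER calcium depletion (100 nM thapsigargin, 4 h, 37C) is measured as medium luminescence with coelenterazine, after 16 h compound pretreatment of SH-SY5Y-GLuc-SERCaMP cells; primary at three concentrations up to 38.3 uM, follow-up at 11 (up to 76.6 uM).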
Background: qHTS replaces the single test concentration by a dilution series.

A short description of test [4]: Primary qHTS for inhibitors of nuclear receptor binding SET domain protein 2 (NSD2) in an isogenic RCH-ACV NSD2 p.E1099K mutant (9B) (AID 1645876). Note: potency is the fitted concentration of half-maximal effect; nearly all actives have a fitted effect of over 70% in size. To be noted: RCH-ACV NSD2 E1099K (9B) viability, CellTiter-Glo, 72 h; series mostly up to 44.9 µM.
Test [5] in a line: Primary qHTS for inhibitors of nuclear receptor binding SET domain protein 2 (NSD2) in an RCH-ACV wild type WT cells (2C) (AID 1645877). Note: potency is the fitted concentration of half-maximal effect; nearly all actives have a fitted effect of over 70% in size. To be noted: RCH-ACV (leukaemia line) NSD2 WT (2C) viability, CellTiter-Glo, 72 h; series mostly up to 44.9 µM.
In test [6] the target is Catechol O-methyltransferase (Homo sapiens) (UniProt P21964). Nature of the test: Confirmatory Screen for Target Class Profiling of Small Molecule Inhibitors of Methyltransferases (AID 1745852; calls by dose curve; note: potency is the fitted concentration of half-maximal effect). The following applies: MTase-Glo luminescence, SAH detection, recombinant enzyme; measured here: COMT max response; stronger effect = lower value.
In test [7] the target is Guanidinoacetate N-methyltransferase (Homo sapiens) (UniProt Q14353). The test is described as above. The following applies: MTase-Glo luminescence, SAH detection, recombinant enzyme; activity change, negative = inhibition: at 57.3 µM (top of the series) unless noted; series mostly up to 57.3 µM.
Test [8] deals with Nicotinamide N-methyltransferase (Homo sapiens) (UniProt P40261). The test is described as above. To be noted: MTase-Glo luminescence, SAH detection, recombinant enzyme; measured here: NNMT max response; stronger effect = lower value.
Test [9] deals with Phenylethanolamine N-methyltransferase (Homo sapiens) (UniProt P11086). Described as above. To be noted: MTase-Glo luminescence, SAH detection, recombinant enzyme; measured here: PNMT max response; stronger effect = lower value.
The target of test [10] is Glutathione peroxidase 1 (Homo sapiens) (UniProt P07203). Nature of the test: Primary qHTS Assay for Inhibitors of Recombinant Selenoprotein Glutathione Peroxidase 1 (GPX1) (AID 1845191). Note: % is set by controls: 0 for no effect and ±100 for the full control effect; nearly all actives have a fitted effect of over 65% in size. The following applies: recombinant GPX1, GR-coupled NADPH fluorescence, 15 min; series mostly up to 48.8 µM. The method, boiled down:
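NADPH consumption tracked by fluorescence at 340/450 nm between t=0 and t=15 min, room temperature. Final mix: 10 nM GPX1, 100 nM glutathione reductase, 1 mM GSH, 0.5 mM NADPH, 0.5 mM cumene hydroperoxide, 0.01% BSA; 30 min compound–enzyme preincubation.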

Test [11] is described as follows: AP1 Signaling Pathway (AID 357; active = well fitted curve in either direction with a large enough effect, not every such curve was filed as active;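 note: ME-180 reporter cells stimulated with EGF at its EC50 level; % is set by controls: 0 for no effect and ±100 for the full control effect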). The following applies: ME-180 AP-1-bla reporter, EGF-induced, beta-lactamase ratio, 5 h. Summed up:
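AP-1-bla ME-180 cells, Opti-MEM + 0.5% dialyzed FBS, plated overnight 37 °C. Cpd titration + EC50 EGF, 5 h 37 °C. CCF4 2.5 h RT; ex 405, em 460/530 ratio → %activity, AC50.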

Test [12] can be described thus: Stat Signaling Pathway (AID 446; active = well fitted curve in either direction with a large enough effect, not every such curve was filed as active;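 note: ME-180 cervical cancer cells given 40 pM IL-6 alongside compound; SIE-controlled beta-lactamase reporter measured as 460/530 nm FRET emission ratio; % is set by controls: 0 for no effect and ±100 for the full control effect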). To be noted: ME-180 (cervical carcinoma) SIE beta-lactamase reporter, IL-6 stimulated, 5 h. The method, boiled down: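 Emission at 460 and 530 nm (excitation 405 nm) reports SIE-controlled beta-lactamase in ME-180 cells. Cells received compound with 40 pM IL-6 for 5 hrs at 37 C; data scaled between 300 pM IL-6 and 125 nM JAK-inhibitor controls.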
Test [13] has as its target Mitogen-activated protein kinase 10 (Mus musculus) (UniProt Q61831). Nature of the test: JNK3 AlphaScreen Assay (AID 530; active = well fitted curve in either direction with a large enough effect, not every such curve was filed as active;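 note: kinase came from lysate of stimulated human HepG2 cells; signal reports phosphorylation of biotinylated GST-cJun 1-79 at Ser73 with 10 µM ATP; % is set by controls: 0 for no effect and ±100 for the full control effect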). The following applies: JNK3 lysate, c-Jun phosphorylation; series mostly up to 57.1 µM. The method, boiled down: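 qHTS titrations with 15 min compound pre-incubation before adding ATP (10 uM final). Read-out: AlphaScreen of Ser73-phosphorylated biotin-GST-cJun using HepG2 lysate JNK3 activated by IL-1β and TNFα.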

Test [14] has as its target Guanine nucleotide-binding protein G(i) subunit alpha-1 (Homo sapiens) (UniProt P63096). Nature of the test: qHTS Assay for Inhibitors of RGS12 GoLoco Motif Activity (Green Fluorophore) (AID 879).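 Note: 0% = labeled peptide with Gαi1 and full inhibition = labeled peptide alone without protein; negative values mean loss of peptide binding seen as reduced polarization.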 The following applies: Galphai1/FITC-RGS12 GoLoco peptide, fluorescence polarization; series mostly up to 57.1 µM. The method, boiled down: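 A drop in FITC polarization marked displacement of the FITC-tagged RGS12 GoLoco peptide (10 nM) from Gαi1 (50 nM). Compounds were incubated 10 min at room temperature in Tris pH 7.5 buffer containing 150 mM NaCl, 0.1 mM GDP and 0.05% NP40; unlabeled peptide titration served as control.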

A short description of test [15]: qHTS Assay for Identification of Small Molecule Agonists for Thrombopoietin (TPO) Signaling Pathway (AID 917). Note: % is set by controls: 0 for no effect and ±100 for the full control effect. To be noted: TPO signaling pathway reporter cells, agonist qHTS, stimulated with TPO at its EC50; series mostly up to 38.5 µM. The method, boiled down: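 Quantitative HTS for pathway activators: compounds were pin-transferred onto IL-3-starved Ba/F3 cells expressing human TPO receptor, TPO was added at its EC50 (26 pM final), and after 24 hrs at 37 C reporter luciferase was measured.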

Test [16] has as its target Pyruvate kinase (Leishmania mexicana) (UniProt Q27686). Nature of the test: qHTS Validation Assay for Inhibitors of Leishmania Mexicana Pyruvate Kinase (AID 945).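 Note: 0% = DMSO only neutral control wells.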 The following applies: purified L. mexicana pyruvate kinase, enzyme activity, E451W mutant enzyme; series mostly up to 57.5 µM. Summed up:
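Luminescent ATP detection (PKLight) after a 1 h room-temperature reaction of 0.2 nM LmPYK E451W mutant with 0.5 mM PEP and 0.1 mM ADP at pH 7.2. Activity is normalized to DMSO-only control wells.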

The target in test [17] is DNA dC->dU-editing enzyme APOBEC-3G (Homo sapiens) (UniProt Q9HC16). Nature of the test: qHTS for inhibitors of Vif-A3G interactions: Validation (AID 588379). Note: 0% is about no effect. To be noted: Vif-A3G protein interaction assay; series mostly up to 46.1 µM. The method, boiled down: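 Yellow fluorescence (Ex 488, Em 500-530) of Vif-coexpressing HeLa A3G-eYFP cells, scanned by Acumen cytometer, reports blocked A3G degradation. Cells plated at 700/well overnight at 37 deg C before compound addition, then a further overnight compound incubation at 37 deg C.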

Test [18] in a line: NCATS anti-infectives library activity on HEK293 viability as a counter-qHTS vs the C. elegans viability qHTS (AID 1745854). Note: % is set by controls: 0 for no effect and ±100 for the full control effect. The following applies: HEK293 viability counter-screen; series mostly up to 41.8 µM. Summed up: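 Cytotoxicity counter-screen to a worm viability qHTS: CellTiter-Glo luminescence read 10 min after reagent addition. Compounds (final up to 41.7 uM, a 1:5 dilution series) incubated 24 hr at 37C with 1,500 HEK293 cells per well; digitonin control.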

Inconclusive results are not listed. Activity calls are given as the source filed them. Unless noted, calls come from the whole dose curve; as a rule, active = well fitted curve in the direction sought with a large enough effect; inconclusive = small, poorly fitted or top-dose-only effect, or another doubt; inactive = no such curve, though single readings can be large; an effect the other way counts as inactive or inconclusive.

Sequence of Pyruvate kinase (Leishmania mexicana) (Q27686 2-499 E452W): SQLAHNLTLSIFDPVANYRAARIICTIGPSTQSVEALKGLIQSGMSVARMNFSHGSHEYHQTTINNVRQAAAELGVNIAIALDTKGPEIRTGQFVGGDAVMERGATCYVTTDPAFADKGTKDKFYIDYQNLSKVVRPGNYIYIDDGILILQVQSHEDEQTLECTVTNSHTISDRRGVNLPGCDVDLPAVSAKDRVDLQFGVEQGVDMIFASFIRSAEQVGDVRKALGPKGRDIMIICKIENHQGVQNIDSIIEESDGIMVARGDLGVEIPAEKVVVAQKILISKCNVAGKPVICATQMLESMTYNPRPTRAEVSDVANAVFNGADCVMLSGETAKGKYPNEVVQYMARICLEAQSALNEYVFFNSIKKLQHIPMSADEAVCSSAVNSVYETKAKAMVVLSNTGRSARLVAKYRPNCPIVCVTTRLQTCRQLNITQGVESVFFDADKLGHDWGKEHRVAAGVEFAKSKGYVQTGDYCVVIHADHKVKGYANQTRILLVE
Sequence of Catechol O-methyltransferase (Homo sapiens) (P21964 whole entry, looked up): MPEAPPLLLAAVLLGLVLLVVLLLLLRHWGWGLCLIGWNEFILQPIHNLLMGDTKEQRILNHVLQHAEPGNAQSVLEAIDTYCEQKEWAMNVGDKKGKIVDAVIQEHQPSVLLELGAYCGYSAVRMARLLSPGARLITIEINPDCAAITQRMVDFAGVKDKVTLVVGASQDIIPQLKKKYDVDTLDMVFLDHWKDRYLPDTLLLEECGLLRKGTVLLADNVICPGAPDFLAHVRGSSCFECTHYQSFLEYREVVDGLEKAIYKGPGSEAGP
Sequence of Phenylethanolamine N-methyltransferase (Homo sapiens) (P11086 whole entry, looked up): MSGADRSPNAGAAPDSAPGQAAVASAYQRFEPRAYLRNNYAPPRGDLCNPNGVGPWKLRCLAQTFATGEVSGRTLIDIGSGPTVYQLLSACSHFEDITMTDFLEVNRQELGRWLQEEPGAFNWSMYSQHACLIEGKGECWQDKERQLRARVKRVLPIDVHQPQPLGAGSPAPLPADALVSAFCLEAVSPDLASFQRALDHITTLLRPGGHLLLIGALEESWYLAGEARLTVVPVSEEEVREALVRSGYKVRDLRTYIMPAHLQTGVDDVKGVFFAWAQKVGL
Sequence of DNA dC->dU-editing enzyme APOBEC-3G (Homo sapiens) (Q9HC16 whole entry, looked up): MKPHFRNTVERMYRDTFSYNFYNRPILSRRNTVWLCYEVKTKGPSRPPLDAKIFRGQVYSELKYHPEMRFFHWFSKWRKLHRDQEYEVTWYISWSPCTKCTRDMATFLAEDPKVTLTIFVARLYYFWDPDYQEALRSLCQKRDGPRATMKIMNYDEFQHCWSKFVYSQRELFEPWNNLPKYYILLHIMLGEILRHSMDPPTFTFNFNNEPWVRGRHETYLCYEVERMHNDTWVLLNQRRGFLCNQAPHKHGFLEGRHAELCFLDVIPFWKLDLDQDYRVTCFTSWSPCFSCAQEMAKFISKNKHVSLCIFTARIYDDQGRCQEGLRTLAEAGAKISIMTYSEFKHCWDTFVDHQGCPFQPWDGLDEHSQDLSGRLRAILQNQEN
Sequence of Glutathione peroxidase 1 (Homo sapiens) (P07203 whole entry, looked up): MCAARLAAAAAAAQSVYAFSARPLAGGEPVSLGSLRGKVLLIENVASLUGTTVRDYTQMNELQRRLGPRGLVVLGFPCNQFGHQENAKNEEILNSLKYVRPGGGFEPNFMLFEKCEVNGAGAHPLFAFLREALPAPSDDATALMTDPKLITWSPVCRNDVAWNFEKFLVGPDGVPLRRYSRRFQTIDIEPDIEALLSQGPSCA
Sequence of Guanine nucleotide-binding protein G(i) subunit alpha-1 (Homo sapiens) (P63096 whole entry, looked up): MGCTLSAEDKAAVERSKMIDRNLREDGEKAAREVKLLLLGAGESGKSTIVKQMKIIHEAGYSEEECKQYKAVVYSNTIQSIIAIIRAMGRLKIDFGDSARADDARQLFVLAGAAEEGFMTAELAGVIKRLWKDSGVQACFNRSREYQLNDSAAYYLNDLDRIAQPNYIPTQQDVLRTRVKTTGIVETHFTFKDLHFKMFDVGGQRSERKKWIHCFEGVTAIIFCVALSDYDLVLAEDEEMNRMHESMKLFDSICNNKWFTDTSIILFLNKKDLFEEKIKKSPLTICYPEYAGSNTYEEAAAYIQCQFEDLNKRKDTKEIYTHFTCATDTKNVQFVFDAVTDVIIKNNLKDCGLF
Sequence of Nicotinamide N-methyltransferase (Homo sapiens) (P40261 whole entry, looked up): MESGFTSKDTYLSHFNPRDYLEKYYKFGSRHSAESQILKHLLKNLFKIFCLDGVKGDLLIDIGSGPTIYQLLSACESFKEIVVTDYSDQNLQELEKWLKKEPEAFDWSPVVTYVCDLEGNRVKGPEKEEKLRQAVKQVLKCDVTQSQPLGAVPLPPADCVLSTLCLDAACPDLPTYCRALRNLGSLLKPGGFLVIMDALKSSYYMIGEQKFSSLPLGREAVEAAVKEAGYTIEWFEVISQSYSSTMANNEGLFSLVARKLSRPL

For the compound `CNc1cc2c(Nc3cccc(Br)c3)ncnc2cn1`, the Potency result in test [1] and in test [10] was “inactive” in each case. In addition, the Potency in [2] was 35.5 µM (active); in test [3], 2 µM (active); in test [4], 14.6 µM (active); in test [5], 20.6 µM (active); in test [7] it was 30.4 µM (active). In addition, the activity in [6] is -38.7%; in [8], -23.8%; in test [9] it was -74.4%.
In the case of `COc1ccc(CCN(C)CCC[C@@](C#N)(c2ccc(OC)c(OC)c2)C(C)C)cc1OC`, the activity change, negative = inhibition in test [11] (at 17.2 µM (top of the series)) was 2.2% (inactive); in [11] (at 38 µM (top of the series)), 10.5% (inactive). Moreover, the activity, negative = inhibition is -16.1% (inactive) in test [12] (at 17.2 µM (top of the series)) and -6.6% (inactive) in [12] (at 38 µM (top of the series)). The Potency result in test [13], in [15], in test [16], in test [17], in test [1] and in test [2] was “inactive” each time. In addition, the outcome in test [14] and in test [18] was “inactive” in each case. Moreover, the Potency in [3] is 12.6 µM (active).
